In PubChem BioAssay (Tox21):
Results filed as inconclusive are left out. Values without a mark were called inactive. The source made the active and inactive calls. Calls follow the shape of the dose curve; as a rule, active = well fitted inhibition curve with a large enough effect in the repeat runs; inconclusive = weak or mixed curves; inactive = no such curve, though single readings can be large or run the other way.

target: Cytochrome P450 2C9 (Homo sapiens) (UniProt P11712); experiment: Cytochrome P450 Family 2 Subfamily C Member 9 (CYP2C9) small molecule antagonists: luciferase reporter qHTS assay (AID 1671198); conditions: P450-Glo CYP2C9 enzyme assay, luciferin luminescence; series mostly up to 115 µM; activity change, negative = inhibition: at the top concentration; also: nearly all actives have a fitted effect of over 50% in size
Sequence (P11712 whole entry, looked up): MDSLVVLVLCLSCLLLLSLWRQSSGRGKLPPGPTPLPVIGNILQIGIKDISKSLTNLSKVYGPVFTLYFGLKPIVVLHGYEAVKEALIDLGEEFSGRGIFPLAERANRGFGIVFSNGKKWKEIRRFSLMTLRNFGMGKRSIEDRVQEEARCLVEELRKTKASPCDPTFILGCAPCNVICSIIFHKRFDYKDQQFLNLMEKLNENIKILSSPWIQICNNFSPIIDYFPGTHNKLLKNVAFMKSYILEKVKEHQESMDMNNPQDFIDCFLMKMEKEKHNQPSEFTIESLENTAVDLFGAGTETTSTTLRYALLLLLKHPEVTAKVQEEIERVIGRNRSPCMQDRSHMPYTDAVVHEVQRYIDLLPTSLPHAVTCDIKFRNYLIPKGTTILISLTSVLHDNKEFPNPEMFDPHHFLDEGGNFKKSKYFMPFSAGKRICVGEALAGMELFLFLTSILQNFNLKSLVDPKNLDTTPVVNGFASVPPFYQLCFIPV
Description: U.S. Tox21 Program National Center for Advancing Translational Sciences [NCATS] U.S. Environmental Protection Agency [EPA] National Institutes of Environmental Health Sciences [NIEHS] National Toxicology Program [NTP] U.S. Food and Drug Administration [FDA] Tox21 Assay Overview: Cytochrome P450 (CYP) enzymes are membrane-bound hemeproteins that play a key role in metabolism of drugs and xenobiotics. Evaluation of the effect of chemicals on CYP isozymes is useful to minimize the adverse drug reactions and toxicities in drug development process. Tox21 chemicals were tested for their effect on CYP enzyme activities by using P450-Glo (TM) screening systems (Promega Corporation, Madison, WI). These systems provide a luminescent method containing proluciferin substrates and are converted to luciferin products by CYP isozymes. The luciferin products formed are detected with a luciferin detection reagent, and the amount of light produced is proportional to CYP activity. P450-Glo (TM) CYP2C9 screening system (Catalog. No. V9790) was used to detect the compounds that interfere in CYP2C9 activity.
Tox21 Assay Protocol Summary: Two ul of enzyme-substrate mix was dispensed into medium binding white/solid 1536-well plates (Greiner Bio-One North America Inc., Monroe, NC) using a BioRaptr Flying Reagent Dispenser (FRD, Beckman Coulter, Brea, CA). […] The assay plates were incubated at room temperature for 10 min. Then 2 ul of NADPH regeneration solution was added to each well of the assay plates using an FRD and incubated at 37C for 1 h. The reaction was stopped by adding 4 ul of detection reagent using an FRD and after 20 min incubation at room temperature the luminescence signal was measured using a ViewLux plate reader (Perkin Elmer, Shelton, CT). Data were expressed as relative luminescence units.
% is scaled to controls: 0 for no effect and ±100 for the full control effect; potency is read from the fitted curve at half-maximal effect.

SMILES	activity change, negative = inhibition	Potency
CC1(N)CCC(C(C)(C)N)CC1 (stereo not given)	-3.25%	–
C=C[C@@H](C)CCC=C(C)C	-12.6%	–
CCCCC(=O)N(C)C	-0.584%	–
COCC(=O)Nc1c(I)c(C(=O)NCC(O)CO)c(I)c(C(=O)N(C)CC(O)CO)c1I (stereo not given)	2.53% [at 53 µM]	–
O=C1CC[C@H](C(=O)N2CCCCC2)N1	-33.5% [at 53 µM]	–
CCCCCCCCCCCCC1CO1 (stereo not given)	-1.73%	–
CC(C)COC(=O)COc1ccc(Cl)cc1Cl	–	31.7 µM (active)
CC(=O)OC[C@H]1O[C@@H](OC(C)=O)[C@H](OC(C)=O)[C@@H]1OC(C)=O	-5.6% [at 53 µM]	–
Nc1ccc(/C=C/c2ccc(N)cc2S(=O)(=O)O)c(S(=O)(=O)O)c1	3.26% [at 0.435 µM]	–
O=C(O)c1ccc(OCCN2CCCCC2)cc1	-1.92% [at 53 µM]	–
CCC(C)(C)C1CCC(=O)CC1	-1.75%	–
O=C(/C=C/c1ccccc1)NCCO	–	13.8 µM (active)
C=CCOCC(CO)(COCC=C)COCC=C	–	7.17 µM (active)
COc1cc([N+](=O)[O-])ccc1N	-37.2%	–
O=C(O)c1ccccc1C(=O)Nc1ccc(S(=O)(=O)Nc2nccs2)cc1	-8.11% [at 53 µM]	–
Cc1cccc(Nc2ccncc2S(=O)(=O)NC(=O)NC(C)C)c1	–	13.8 µM (active)
O=C(CN1CCN(Cc2ccc3c(c2)OCO3)CC1)N1c2ccccc2Sc2ccccc21	–	15.5 µM (active)
CC(C)(c1ccc(Oc2ccc3c(c2)C(=O)OC3=O)cc1)c1ccc(Oc2ccc3c(c2)C(=O)OC3=O)cc1	0.884%	–
Cc1ccccc1N1CCN(CCc2nnc3n2CCCC3)CC1	-0.475% [at 53 µM]	–
CCOC(=O)C(=O)c1csc(NC=O)n1	-2.65% [at 53 µM]	–

SMILES	activity change, negative = inhibition	Potency
CC(C)=CC(C)(C)C	-8.97%	–
C/C=C(\C)C(=O)OCC/C=C\CC	-10.3%	–
CCCCC(CC)C(=O)OC(C)C (stereo not given)	-0.418%	–
CC1CCC(C(C)(C)S)C(=O)C1 (stereo not given)	–	39.9 µM (active)
O=c1[nH]c(=O)c2ccccc2o1	10.6% [at 53 µM]	–
COC(OC)C(C)c1ccccc1 (stereo not given)	-13.4%	–
C[C@H](CCC(=O)O)[C@H]1CC[C@H]2[C@@H]3[C@H](O)C[C@@H]4C[C@H](O)CC[C@]4(C)[C@H]3C[C@H](O)[C@]12C	-14.5% [at 53 µM]	–
CC(C)CCO	2.3%	–
CCCCCCCC/C=C\CCCCCCCC(=O)OC[C@@H](O)[C@H]1OC[C@H](O)[C@H]1O	–	31.7 µM (active)
SCCSCCS	-11.2%	–
NC(=O)C1(N2CCCCC2)CCN(CCCC(=O)c2ccc(F)cc2)CC1	9.73% [at 53 µM]	–
COc1cc2c(Nc3ccc(Br)cc3F)ncnc2cc1OCC1CCN(C)CC1	3.83% [at 53 µM]	–
COc1ccc(N=Nc2cc(C)c(N=Nc3ccc(S(=O)(=O)O)cc3)cc2OC)cc1	–	63.3 µM (active)
O=c1[nH]c(=O)c2[nH]c(=O)[nH]c2[nH]1	10.1% [at 10.5 µM]	–
CCC(C)(CCC(C)C)C(=O)[O-].CCC(C)(CCC(C)C)C(=O)[O-].[Zn+2] (stereo not given)	–	17.8 µM (active)
COc1cc2c3cc1Oc1cc(ccc1O)C[C@@H]1c4c(cc(OC)c(O)c4Oc4ccc(cc4)C[C@@H]3N(C)CC2)CC[N+]1(C)C	7.5% [at 53 µM]	–
C=C(C)C(=O)OC	-2.49%	–
CCCCCCCCC(=O)OCC	-7.14%	–
CC(=O)OC(C(=O)c1ccccc1)c1ccccc1 (stereo not given)	–	31.9 µM (active)
O=C(c1ccc2c(c1)C(=O)OC2=O)c1ccc2c(c1)C(=O)OC2=O	2.65%	–
